# Shown are actives, neighbours in structure and some others; about 7.5% of the full set was active somewhere.
# NPC1 prom act = activates the NPC1 promoter; Huh7 NPC1 promoter luciferase reporter, 24 h; Potency, µM (highest dose often 9.22 µM), usual class: activators; actives 2.4% (n = 320,000); note: nearly all actives have a fitted effect of over 60% in size
#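 Stable NPC1-promoter luciferase Huh7 line; cpd (DMSO) 24 h, 37 °C, 5% CO2; Amplite luciferase reagent 10 min RT; luminescence readout. qHTS format.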
# Luc counter = counter-screen: inhibitors of Kinase-Glo firefly luciferase; Q27757; Potency, µM (doses to about 38.3 µM), usual class: inhibitors; AID 1379; Kinase-Glo luciferase, ATP luminescence, 8 min; actives 0.28% (n = 200,000); note: nearly all actives have a fitted effect of over 60% in size
#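 Inhibition of Kinase-Glo luciferase light generation was assessed at 10 uM ATP in pH 7.2 imidazole buffer, with luminescence measured after eight minutes at ambient temperature.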
# FLuc counter = counter-screen for miR-21 project: firefly luciferase inhibitors or activators | purified FLuc, Km substrates, luminescence inhibition | Potency, µM (series often up to 57.5 µM), most hits filed as inhibitors | actives 6.9% (n = 360,000); note: nearly all actives have a fitted effect of over 55% in size
# Target sequence (P08659 whole entry, looked up): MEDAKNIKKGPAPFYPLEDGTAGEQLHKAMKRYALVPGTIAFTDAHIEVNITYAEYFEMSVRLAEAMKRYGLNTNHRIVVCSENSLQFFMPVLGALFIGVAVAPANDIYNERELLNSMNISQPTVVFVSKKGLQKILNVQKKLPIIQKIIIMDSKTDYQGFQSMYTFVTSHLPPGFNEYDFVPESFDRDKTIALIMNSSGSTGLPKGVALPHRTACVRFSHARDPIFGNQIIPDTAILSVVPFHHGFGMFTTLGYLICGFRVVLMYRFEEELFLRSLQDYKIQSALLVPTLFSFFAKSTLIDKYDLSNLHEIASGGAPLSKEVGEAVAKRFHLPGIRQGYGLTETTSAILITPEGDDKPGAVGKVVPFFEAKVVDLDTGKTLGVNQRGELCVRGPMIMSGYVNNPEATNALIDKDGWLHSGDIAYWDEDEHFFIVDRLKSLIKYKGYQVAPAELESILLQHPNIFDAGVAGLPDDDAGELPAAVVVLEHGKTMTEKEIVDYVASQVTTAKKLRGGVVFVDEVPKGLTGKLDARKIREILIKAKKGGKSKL
#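 Biochemical qHTS of compounds, final roughly 60 µM downward over six points, against 10 nM purified firefly luciferase using Km concentrations of substrates (10 uM D-luciferin, 10 uM ATP) in Tris acetate pH 7.5 buffer; luminescence output.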
# Rab9 promoter act = Rab9 promoter activation. Huh7 Rab9 promoter-luciferase reporter, luminescence, 24 h. Potency, µM (doses to about 9.22 µM), hits mostly activators. actives 2.8% (n = 320,000). AID 485297; note: nearly all actives have a fitted effect of over 60% in size
#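 Huh7 cells stably carrying a Rab9 promoter-luciferase reporter, 1500 cells per well in OP-MEM I with 10% FBS, treated with compound 24 hours at 37C. Luciferase activity read by luminescence after 10 minutes with Amplite reagent.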
# SMN2 splice up = enhancers of SMN2 splice variant expression; AID 1458; Potency, µM (top dose mostly 46.1 µM), most hits filed as activators; HEK293 SMN2-luciferase splicing reporter, luminescence, 30-36 h; actives 2.8% (n = 210,000); note: nearly all actives have a fitted effect of over 55% in size
#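 qHTS luciferase splicing reporter: luminescence rises when SMN2 exon 7 is included in transfected HEK293 cells. Compound exposure lasted 30-36 h at 37C, with 4.5 mM final sodium butyrate as control, followed by a ONE-Glo read.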
# ELG1 genotox = induces genotoxicity in HEK293T cells with luciferase-tagged ELG1; HEK293T ELG1-luciferase reporter, luminescence, 16 h; Potency, µM (top dose mostly 46 µM), hits mostly activators; actives 1.3% (n = 330,000); AID 504466; note: nearly all actives have a fitted effect of over 60% in size
#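 ELG1-luciferase HEK293T cells, 2,000/well; compound pinned in; 16 hr, 37 °C, 5% CO2; ONE-Glo, 30 min RT; luminescence on CCD imager.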
# A number is an active result; i = inactive; ? = inconclusive; nt = no result given; [ ] = dose if it differs, or a comment. Calls come from the whole dose curve; as a rule, active = well fitted curve in the direction sought with a large enough effect; inconclusive = small, poorly fitted or top-dose-only effect, or another doubt; inactive = no such curve, though single readings can be large; an effect the other way counts as inactive or inconclusive.
SMILES,NPC1 prom act,Luc counter,FLuc counter,Rab9 promoter act,SMN2 splice up,ELG1 genotox
O=C(NCc1ccccc1)C(c1ccco1)N(C(=O)c1ccccn1)c1ccccc1 (stereo not drawn),i,nt,i,i,nt,i
Cc1cc2nc(-c3ccc(SCC(=O)NC(C)C)nc3)[nH]c2cc1C,2.8µM,?,2.1µM,3.2µM,?,i
Cc1cccc2nc(CSc3ccc(Cl)cc3)cn12,3.16µM,i,9.53µM,2.24µM,11.2µM,?
Cc1ccc(Nc2nc(/N=C/N(C)C)n[nH]2)cc1C,?,i,23.9µM,?,?,i
CCCC[C@]12Cc3ccccc3[C@H](O1)C1=C(O2)C(=O)c2ccccc2C1=O,i[1.84 µM],nt,i[11.5 µM],i[1.84 µM],nt,nt
O=C(COc1ccccc1)NC(=S)N1CCc2ccccc21,i,i,?,i,?,i
CCCCOC(=O)c1ccc(NC(=O)c2ccccc2OC)cc1,i,i,?,i,i,i
c1ccc(COc2ccc(CN3CCN(c4ccccn4)CC3)cc2)cc1,?,i,6.7µM,2.2µM,i,21µM
CC(=O)Nc1ccccc1C(=O)C(=O)Nc1ccc(C)c(C)c1,2µM,i,?,0.89µM,18µM,?
CC(C)c1nn2c(=O)cc(COC(=O)c3ccccc3NC(=O)C3CCCCC3)nc2s1,nt,nt,i,nt,nt,nt
COc1ccc(-n2cc(CN[C@H]3CCCCNC3=O)c(-c3cccc(F)c3)n2)cc1,i,nt,16.9µM,i,nt,i
C(=N\NC1=Nc2cccc3cccc1c23)/c1ccccn1,i,i,1.51µM,i,i,?
CC1S/C(=N/N=C/c2cccs2)NC1=O (stereo not drawn),i,nt,?,i,nt,i
COc1cccc2c1C(=O)O/C2=C/c1ccc2c(c1)OCO2,?,?,0.11µM,?,?,?
O=C(Nc1cccc2ccccc12)c1ccc([N+](=O)[O-])o1,i,nt,i,i,nt,i
CC(C)(C)c1ccc(/C=N/NC(=O)c2ccccn2)cc1,0.316µM,i,0.379µM,0.891µM,nt,?
Cc1cc(/C=C2/NC(=O)N(c3ccccc3)C2=O)c(C)n1-c1cccnc1,2.2µM,i,3.4µM,1.6µM,7.9µM,?
O=C(NCCCN1CCOCC1)c1ccc(-n2c(=O)c(=O)[nH]c3ccccc32)cc1,nt,i,nt,nt,nt,nt
COc1ccc(-c2nnc(SCC(=O)Nc3ccc(Cl)cc3)s2)cc1,nt,nt,i,nt,nt,nt
CCN(CC)S(=O)(=O)c1ccc(NC2=NS(=O)(=O)c3ccccc32)cc1,i,i,i,i,i,i
O=C(NCCc1cccc(Cl)c1)c1cccs1,2.24µM,i,15.1µM,1.78µM,15.8µM,?
Nn1c(SCC(=O)Nc2ccc(Oc3ccccc3)cc2)nnc1C1CC1,i,i,?,i,i,i
O=C(c1c2c(nc3ccccc13)C(=O)N(C1CCCCC1)C2)N1CCN(c2ccc(F)cc2)CC1,nt,nt,i,nt,nt,nt
COc1ccc(-c2[nH]ncc2/C=N\NC(=O)c2ccc(C(C)(C)C)cc2)cc1OC,i,i,1.35µM,i,?,i
CCCn1c(-c2ccc(S(=O)(=O)N3CCOCC3)cc2)csc1=Nc1ccc(OCC)cc1,nt,nt,i,nt,i,nt
SMILES,NPC1 prom act,Luc counter,FLuc counter,Rab9 promoter act,SMN2 splice up,ELG1 genotox
O=C(CSc1cnc2ccccc2n1)c1ccc(F)cc1,3.2µM,i,4.8µM,3.2µM,11µM,?
C/C(=N\OCC(=O)Nc1ccc2c(c1)OCCO2)c1ccc2c(c1)OCCO2,i,nt,19µM,i,nt,i
Cc1ccc(CNC(=O)C(C)n2ccc3cc(S(=O)(=O)N4CCCC4)ccc32)cc1 (stereo not drawn),nt,nt,i,nt,nt,nt
CCOc1ccc(-c2cc(CCCC(=O)Nc3cc(OC)ccc3OC)no2)cc1,i,i,6µM,i,i,i
FC(F)(F)c1cccc(N2CCc3cn[nH]c32)c1,i,i,23.9µM,i,i,i
CSc1ccccc1OCc1cc(C(=O)N(C)Cc2ccncn2)no1,2µM,nt,15µM,2µM,nt,16µM
CCS(=O)(=O)N1CCc2nc(-c3ccccc3)sc2C1,0.631µM,nt,4.78µM,1.12µM,nt,?
COc1ccc(NC(=O)Nc2cccc(C)n2)cc1,?,i,8.49µM,?,11.2µM,11.6µM
CCOC(=O)c1sc(NC(=O)c2ccc(S(=O)(=O)N(C)C)cc2)cc1C,i,i,i,i,i,i
CCOCCCNC(=O)C1CCN(c2nn3cc(-c4ccc(F)cc4)nc3s2)CC1,nt,nt,i,nt,nt,nt
COc1ccc(NC(=O)c2cc3nc(-c4ccc(Cl)c(Cl)c4)cc(C(F)(F)F)n3n2)c(OC)c1,nt,nt,i,nt,i,nt
CC(=O)Nc1cccc(N=NN2CCCCC2)c1,i,i,16.9µM,i,i,i
O=S1(=O)N=C(Nc2nncs2)c2ccccc21,i,i,19µM,i,i,i
CCOc1ccc(OCC)c(NC(=O)C(NS(=O)(=O)c2ccc(Br)s2)c2ccccc2)c1 (stereo not drawn),nt,nt,i,nt,i,nt
CCN(CC)c1ccc2cc(-c3nc4ccccc4[nH]3)c(=O)oc2c1,0.28µM,?,0.076µM,0.1µM,i,0.15µM
CN(C)c1ccc(/C=C(\C#N)c2ccccc2)cc1,i,nt,1.35µM,0.562µM,nt,4.11µM
CCc1ccc(Nc2cc(C)nc3nc(C)nn23)cc1,i,i,i,i,i,i
COC(=O)c1ccc2[nH]c(CO)c(-c3ccccc3)c2c1,i,nt,i,i,nt,i
CCn1c(C(=O)OC)cc2c1ccn2-c1ccc(F)cc1,?,i,9.53µM,?,15.8µM,16.4µM
Cc1ccc(OCC(=O)N/N=C/C=C/c2ccco2)cc1,i,i,19µM,i,i,i
Cc1cc(C)n2cc(CSCc3ccco3)nc2n1,i,i,i,i,i,i
CC(C)(C)C1CCc2nc(NC(=O)COc3ccc(F)cc3)sc2C1 (stereo not drawn),nt,nt,i,nt,nt,nt
CCOCC(=O)Nc1ccc2c(c1)OCCO2,?,i,?,3.16µM,?,?
Cc1ccc(-n2nc(C(=O)N3CCN(c4ccccc4F)CC3)c(=O)n(C)c2=O)cc1,nt,nt,i,nt,nt,nt
CCN(Cc1ccccc1)c1ccccc1,nt,nt,nt,nt,i,nt
SMILES,NPC1 prom act,Luc counter,FLuc counter,Rab9 promoter act,SMN2 splice up,ELG1 genotox
CCc1ccc(Nc2nc(C)cc(C)n2)cc1,?,nt,12µM,5.01µM,nt,?
Cc1nc(-c2cccc(NC(=O)c3cccc(S(=O)(=O)N4CCCC4)c3)c2)cs1,i,nt,?,i,nt,i
Cc1ccc(C(=O)Nc2ncc([N+](=O)[O-])s2)cc1,0.0316µM,nt,0.12µM,0.0251µM,nt,?
CC(C)c1ccc(/C=N/Nc2ccc(C(=O)O)cc2)cc1,i,i,0.19µM,i,i,?
Cc1cc(C)n(-c2nc(Nc3ccccc3)nc(-n3nc(C)cc3C)n2)n1,i,i,i,i,i,i
Cc1cc(C(=O)CSc2nnnn2C)c(C)n1Cc1ccco1,2.8µM,nt,13µM,2.8µM,nt,?
COc1ccc(NC(=O)c2sc3nc4n(c(=O)c3c2C)CCC4)c(OC)c1,nt,nt,i,nt,nt,nt
Nc1c(C(=O)N/N=C/c2ccccc2)cnn1-c1ccccc1,1.12µM,nt,5.36µM,0.631µM,nt,?
COCCNC(=O)CSc1nc(-c2ccccc2)[nH]c1-c1ccc(OC)cc1,nt,nt,i,nt,i,nt
Cc1ccc(-n2nc3c(=O)n(CC(=O)NC(C)C)nc(C)c3c2C)cc1,nt,nt,i,nt,nt,nt
Cc1ccnc2nc(C(=O)Nc3nc4ccccc4s3)nn12,1µM,nt,11µM,2.8µM,nt,?
